BoNT-A LC inh2 = inhibitors of Botulinum neurotoxin A light chain protease. inhibition, % at 10 µM. multiplex microsphere protease substrate cleavage, flow cytometry. actives 0.17% (n = 360,000); also: plate controls were buffer without enzyme for full effect and enzyme alone for no effect
3CLpro inhibitor = SARS-CoV 3CLpro protease inhibition; recombinant SARS-CoV 3CLpro, quenched FRET peptide cleavage; inhibition, % at 6 µM; actives 0.14% (n = 290,000); AID 1706; in the data active = inhibition above about 12%
Anthrax LF prot = anthrax lethal factor protease inhibition; P15917; multiplex microsphere protease cleavage assay, LF; inhibition, % at 10 µM; actives 0.12% (n = 360,000); AID 588501; also: plate controls were buffer without enzyme for full effect and enzyme alone for no effect
Target sequence (P15917 whole entry, looked up): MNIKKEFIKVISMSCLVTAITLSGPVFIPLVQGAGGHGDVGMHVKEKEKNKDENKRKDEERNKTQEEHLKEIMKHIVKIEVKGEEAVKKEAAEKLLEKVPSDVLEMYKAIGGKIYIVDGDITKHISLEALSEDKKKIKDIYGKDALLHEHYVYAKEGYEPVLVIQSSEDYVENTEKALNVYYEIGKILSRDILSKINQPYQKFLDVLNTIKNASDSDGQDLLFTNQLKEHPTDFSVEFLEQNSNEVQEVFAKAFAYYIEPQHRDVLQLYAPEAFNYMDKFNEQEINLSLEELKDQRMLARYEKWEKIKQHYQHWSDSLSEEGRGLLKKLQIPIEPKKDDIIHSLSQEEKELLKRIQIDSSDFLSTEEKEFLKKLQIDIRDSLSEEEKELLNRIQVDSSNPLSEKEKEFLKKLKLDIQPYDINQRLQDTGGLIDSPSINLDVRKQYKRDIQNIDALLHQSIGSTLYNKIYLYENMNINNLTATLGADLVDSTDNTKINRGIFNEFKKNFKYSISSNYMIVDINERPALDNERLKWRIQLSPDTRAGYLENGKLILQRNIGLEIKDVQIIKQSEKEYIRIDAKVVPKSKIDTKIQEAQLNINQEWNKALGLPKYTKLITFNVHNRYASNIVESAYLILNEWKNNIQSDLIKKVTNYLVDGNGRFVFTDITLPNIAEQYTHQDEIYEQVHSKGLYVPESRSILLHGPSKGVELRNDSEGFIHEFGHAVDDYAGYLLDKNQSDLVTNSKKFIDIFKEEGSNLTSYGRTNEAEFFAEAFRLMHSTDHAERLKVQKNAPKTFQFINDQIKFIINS
BoNT F protease = inhibitors of Botulinum neurotoxin F light chain protease; Multiplex microsphere protease cleavage assay, flow cytometry; inhibition, % at 10 µM; actives 0.22% (n = 360,000); AID 588497; in the data active = inhibition above about 35%, passing the limit was not always enough; inconclusive = no clear call, values can overlap the other calls; also: plate controls were buffer without enzyme for full effect and enzyme alone for no effect
CCHFV vOTU inh = CCHFV vOTU protease inhibition | inhibition, % at 11.5 µM | Pep-AMC fluorescence | actives 0.55% (n = 370,000); in the data active = inhibition above about 30%; also: 0% = vehicle wells with enzyme and 100% = no enzyme wells
Bead autofluor = flagged as autofluorescent in microsphere protease counterscreen; compound autofluorescence counterscreen, microsphere flow cytometry; stronger effect = higher value; fluorescence intensity (test concentration not listed); actives 3.1% (n = 360,000); AID 624483; in the data active = fluorescence intensity above about 16000; inconclusive = no clear call, values can overlap the other calls
* marks the source's active call; other numbers are inactive results. In the library only some 3.9% were active in any assay of this set; here they are far more common. Rule as the data show it, unless noted: active = inhibition above about 30%; inconclusive = no clear call, values can overlap the other calls; inactive = below that.

COc1ccc(CNC(=O)c2sc3nc(C)c(Cl)c(C)c3c2N)cc1 was read as CCHFV vOTU inh -7.1.
Screening COC(=O)[C@]12C[C@H](CC(=O)NCCC(C)C)C(=O)N(CCC3=CCCCC3)C1=C[C@H](COCc1ccccc1)O[C@@H]2C returned CCHFV vOTU inh 9.1.
`O=C(Nc1ccc2c(c1)OCO2)Nc1ccccn1` gave BoNT-A LC inh2 -0.5, 3CLpro inhibitor -2.5, Anthrax LF prot -1.8, BoNT F protease -5.1, CCHFV vOTU inh 4.6 and Bead autofluor 2152.
Screening Cc1ccc(C(=O)CSc2nc3ccccc3c(=O)[nH]2)cc1 returned BoNT-A LC inh2 2.8, 3CLpro inhibitor -3.0, Anthrax LF prot -8.0, BoNT F protease 3.7, CCHFV vOTU inh 21.8 and Bead autofluor 21593*.
`Cc1cc(C(=O)Nc2sc(C)c(C)c2C#N)c(C)o1` gave BoNT-A LC inh2 inconclusive, 3CLpro inhibitor 3.5, Anthrax LF prot 1.8, BoNT F protease -1.8, CCHFV vOTU inh -2.7 and Bead autofluor 16457*.
`Cc1c(Cl)cccc1NC(=O)CCN1CCCCCC1` gave BoNT-A LC inh2 -2.0, 3CLpro inhibitor -1.2, Anthrax LF prot 18.9, BoNT F protease -9.7, CCHFV vOTU inh 8.2 and Bead autofluor 8142.
COc1ccc(/C=N/NC(=S)Nc2ccccc2)cc1COc1cccc(C)c1C was read as BoNT-A LC inh2 -0.5, 3CLpro inhibitor 9.5, Anthrax LF prot -8.0, BoNT F protease 0.4, CCHFV vOTU inh -2.3 and Bead autofluor 4946.
CC(=O)Nc1ccc(SCC(=O)N(CCC#N)c2ccc(C)cc2)cc1 was read as BoNT-A LC inh2 -2.0, 3CLpro inhibitor -1.5, Anthrax LF prot -2.1, BoNT F protease -5.6, CCHFV vOTU inh 12.1 and Bead autofluor 16531*.
For CCn1cc([N+](=O)[O-])c(C(=O)Nc2nc(-c3ccc(C)cc3)c(C)s2)n1 the results were BoNT-A LC inh2 -1.3, 3CLpro inhibitor -2.6, Anthrax LF prot -0.7, BoNT F protease -5.9 and Bead autofluor 16716*.
Screening Cc1ccccc1-n1c(=O)/c(=C\c2ccco2)s/c1=C(/C#N)C(=O)Nc1ccccc1 returned BoNT-A LC inh2 7.5, 3CLpro inhibitor -1.8, Anthrax LF prot 4.2, BoNT F protease 7.6, CCHFV vOTU inh -7.7 and Bead autofluor 20678*.
Screening CC1CCCCC1N(C(=O)c1cc(C2CC2)on1)C1CCCCCC1 (stereo unspecified) returned CCHFV vOTU inh 8.4.
Screening Cc1ccc2nsnc2c1S(=O)(=O)N1CCOCC1 returned BoNT-A LC inh2 -2.4, 3CLpro inhibitor -4.4, Anthrax LF prot -4.4, BoNT F protease -3.2, CCHFV vOTU inh -9.5 and Bead autofluor 22875*.
`Cc1ccc(-c2cc(C)nc3ncnn23)cc1` gave BoNT-A LC inh2 1.0, 3CLpro inhibitor -1.8, Anthrax LF prot -6.0, BoNT F protease -4.5, CCHFV vOTU inh 1.8 and Bead autofluor 5859.
Screening O=C(/C=C(\Nc1ccc(F)cc1)c1ccccc1)c1ccccc1 returned CCHFV vOTU inh -6.3.
Cc1c(Cl)cccc1NC(=O)CN1CCN(CCO)CC1 was read as BoNT-A LC inh2 1.5, 3CLpro inhibitor -2.7, Anthrax LF prot -11.1, BoNT F protease 2.0, CCHFV vOTU inh -10.7 and Bead autofluor 22331*.
CCCCCCCCN1C(=O)[C@@H](CC(=O)N2CCOCC2)C[C@@]2(C(=O)OC)C1=C[C@H](C1CCCC1)O[C@@H]2C was read as CCHFV vOTU inh 28.1.
Screening Cc1ccc(OC[C@@H](O)CN2CCC(C(O)(c3ccccc3)c3ccccc3)CC2)cc1 returned CCHFV vOTU inh 5.3.
For Cc1ccc(/C=C2/SC(=S)N(C3CCCCC3)C2=O)o1 the results were BoNT-A LC inh2 38.6*, 3CLpro inhibitor -3.1, Anthrax LF prot 24.5, BoNT F protease 26.2, CCHFV vOTU inh 13.1 and Bead autofluor 3828.
For Cc1c(NC(=O)CN2CCCc3ccccc32)c(=O)n(-c2ccccc2)n1C the results were BoNT-A LC inh2 inconclusive, 3CLpro inhibitor 1.8, Anthrax LF prot -1.6, BoNT F protease -2.6, CCHFV vOTU inh -6.9 and Bead autofluor 22099*.
CN1C(=CC=C2C=C(I)C(=O)C(I)=C2)C(C)(C)c2ccccc21 was read as BoNT-A LC inh2 101.0*, 3CLpro inhibitor 1.4, Anthrax LF prot 55.1*, BoNT F protease 19.3, CCHFV vOTU inh 10.7 and Bead autofluor 3157.
Screening COc1ccc(C(=O)O/N=C(\N)Cc2ccc(Cl)cc2)cc1OC returned BoNT-A LC inh2 0.0, 3CLpro inhibitor -1.0, Anthrax LF prot 7.1, BoNT F protease -4.4, CCHFV vOTU inh -0.9 and Bead autofluor 3250.
Cc1ccc(-n2c(Cc3cccs3)nnc2SCC(N)=O)cc1 was read as BoNT-A LC inh2 inconclusive, 3CLpro inhibitor 5.7, Anthrax LF prot -0.6, BoNT F protease -0.1, CCHFV vOTU inh -16.7 and Bead autofluor 16452*.
COc1cccc2c1[C@H](/C=C/c1ccccc1)[C@@H]([C@H](O)CO)OC2 was read as CCHFV vOTU inh -2.3.
CN1C(=O)c2cc(NC(=O)Nc3ccc(F)c(F)c3)ccc2OC[C@H]2O[C@@H](CC(=O)O)CC[C@H]21 was read as CCHFV vOTU inh 1.4.
For CCOC(=O)c1cnn(-c2nc(-c3cccc(F)c3)cs2)c1C(F)(F)F the results were BoNT-A LC inh2 1.8, 3CLpro inhibitor -2.9, Anthrax LF prot -3.2, BoNT F protease -2.4, CCHFV vOTU inh -3.2 and Bead autofluor 19380*.
COc1ccc(CN(CCN2CCOCC2)C(=O)c2ccc(F)cc2F)cc1OC was read as CCHFV vOTU inh -3.5.
Screening CC(C)(C)c1nc(CN2CCOCC2)ccc1O returned BoNT-A LC inh2 2.2, 3CLpro inhibitor -4.0, Anthrax LF prot -2.5, BoNT F protease 2.5, CCHFV vOTU inh 9.2 and Bead autofluor 21380*.
COC(=O)c1cc(NC(=O)CC2NC3CCCCC3NC2=O)cc(C(=O)OC)c1 (stereo unspecified) was read as BoNT-A LC inh2 1.2, 3CLpro inhibitor 3.7, Anthrax LF prot -8.8, BoNT F protease -1.7, CCHFV vOTU inh -19.0 and Bead autofluor 22818*.
Screening Nc1[nH]c(C(=O)c2ccc(Br)cc2)c(-c2ccncc2)c1C(=O)c1ccccc1 returned CCHFV vOTU inh 12.2.
O=C(CSc1ccc(-c2ccc(F)cc2)nn1)N1CCCCC1 was read as BoNT-A LC inh2 0.1, 3CLpro inhibitor -3.4, Anthrax LF prot 1.4, BoNT F protease -0.7 and Bead autofluor 10605.
`CCOc1ccc(C(=O)N2CCn3c2nc2ccccc23)cc1` gave BoNT-A LC inh2 -0.9, 3CLpro inhibitor -0.2, Anthrax LF prot 2.9, BoNT F protease -4.2, CCHFV vOTU inh -11.7 and Bead autofluor 5440.

High-throughput results deposited in PubChem by several laboratories.
